# About 83,000 compounds went through this panel and 20% of them were active in at least one assay; those are over-represented in the sample as a whole.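 Negative percent growth values reflect cell death: -40 means 40% of the cells present at the start died, and -100 means all died.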 Unmarked numbers belong to inactive results. The source made the active and inactive calls. Rule for the calls: active = growth percent below 10; inactive = the rest.
# What was measured:
# Assay in all cases: NCI-60 one-dose screen, 48 h (100 = growth as untreated, 0 = no growth, -100 = all killed)
# [1] = tested on: HCT-15 colon; conditions: 10 µM unless noted
# [2] = tested on: HT29 colon; conditions: 10 µM unless noted
# [3] = tested on: SNB-75 CNS; conditions: 10 µM unless noted
# [4] = tested on: SNB-19 CNS; conditions: 10 µM unless noted
# [5] = tested on: U251 CNS; conditions: 10 µM unless noted
# [6] = tested on: PC-3 prostate; conditions: 10 µM unless noted
# [7] = tested on: SK-MEL-5 melanoma; conditions: 10 µM unless noted
# [8] = tested on: UACC-62 melanoma; conditions: 10 µM unless noted
# [9] = tested on: LOX IMVI melanoma; conditions: 10 µM
# [10] = tested on: SK-MEL-28 melanoma; conditions: 10 µM unless noted
# [11] = tested on: SN12C renal; conditions: 10 µM unless noted
# [12] = tested on: UO-31 renal; conditions: 10 µM unless noted
# [13] = tested on: TK-10 renal; conditions: 10 µM unless noted
# [14] = tested on: ACHN renal; conditions: 10 µM unless noted
# [15] = tested on: CAKI-1 renal; conditions: 10 µM unless noted
# [16] = tested on: A498 renal; conditions: 10 µM unless noted
# [17] = tested on: CCRF-CEM leukemia; conditions: 10 µM unless noted
# [18] = tested on: MOLT-4 leukemia; conditions: 10 µM unless noted
# [19] = tested on: EKVX NSCLC; conditions: 10 µM unless noted
# [20] = tested on: SK-MEL-2 melanoma; conditions: 10 µM unless noted
Structure (SMILES),growth [1],growth [2],growth [3],growth [4],growth [5],growth [6],growth [7],growth [8],growth [9],growth [10],growth [11],growth [12],growth [13],growth [14],growth [15],growth [16],growth [17],growth [18],growth [19],growth [20]
OCCOSCCO,89%,106%,99.3%,110%,101%,113%,101%,114%,103%,108%,111%,96.3%,100%,91.2%,101%,120%,107%,104%,–,–
CC1=CC(=O)C=CC1(C)C(Cl)(Cl)Cl (stereo not drawn),97.3%,83.1%,109%,92%,83.1%,92.9%,103%,95.7%,93%,102%,88.8%,92%,80.2%,97.3%,104%,87.6%,94.9%,93.9%,100%,–
CCCCCCCCCCCC1N=C(N)N=C(N)N1c1cccc(Br)c1 (stereo not drawn),71.5%,-81.8% (active),-12.7% (active),-93.6% (active),-75.2% (active),-55.2% (active),19.3%,37.9%,9.55% (active),70.4%,8.08% (active),71.9%,-45% (active),25.3%,80.5%,76.1%,-15.1% (active),-16.5% (active),43.2%,–
CCCN(CCC)C(=O)c1ccc(C)cc1,100%,96%,105%,98.2%,85.5%,86.5%,92.2%,97.2%,95.4%,105%,97.9%,94.1%,99.6%,102%,99.2%,27%,85.7%,101%,89.2%,–
N#CC(I)CS(=O)(=O)c1ccccc1 (stereo not drawn),64.2%,50.9%,95.5%,94.8%,91.2%,90.8%,97.5%,84.4%,70.8%,–,93.4%,77.2%,89.7%,36.7%,55.4%,121%,3.27% (active),88.9%,103%,91.6%
O=C(Nc1ccc(Cl)c(Cl)c1)Nc1ccccc1O,78.5%,112%,67%,85.8%,85.7%,38.1%,74.5%,42.8%,70.4%,–,76.4%,55.8%,116%,76.5%,–,106%,37.1%,61.1%,80.4%,77%
Oc1c(Cl)cc(Cl)cc1C=NCC1CCC(CN=Cc2cc(Cl)cc(Cl)c2O)CC1 (stereo not drawn),84.9%,103%,66.9%,79.8%,83%,77.6%,94.4%,97.7%,69.6%,89.2%,–,45.8%,124%,101%,91.7%,113%,59%,78.1%,–,–
C/C(=N\NC(=S)N1CC2CCC(CC2)C1)c1ccccn1,18.4%,6.46% (active),33.8%,11.7%,5.52% (active),-4.47% (active),-68.3% (active),-36.7% (active),4.04% (active),37.9%,4.27% (active),-8.11% (active),21.6%,15.1%,–,-12.4% (active),3.63% (active),3.87% (active),-6.66% (active),–
CC(C)(C)c1ccc(O)c(Br)c1,104%,103%,77%,95.9%,106%,101%,96.4%,98.2%,98.3%,102%,94.6%,86.5%,111%,104%,96.4%,73.4%,7.22% (active),–,–,–
CC(=O)N1CC(=O)NC1=S,99.9%,106%,89.2%,101%,94.8%,97.9%,103%,96.1%,98.5%,108%,100%,86.1%,102%,103%,93%,–,105%,104%,94%,–
CCOC(=O)c1c(C)[nH]c2ccc(O)cc12,109%,96.3%,100%,101%,97.3%,93.2%,101%,–,97.1%,120%,98.9%,72.3%,128%,110%,97.8%,111%,77.5%,105%,98.3%,97.9%
Cc1cc(C(N)=O)cc(C)c1C(=O)OCCCl,111%,106%,100%,109%,96.9%,96.8%,101%,102%,97.5%,–,98.3%,86.2%,106%,108%,97.6%,98.8%,112%,95.8%,89.1%,–
CCOC(=O)c1cc(CC)sc1NC(=O)CC(C)=O,19.9%,47.8%,44.8%,29.8%,34.7%,36.2%,54.3%,60.4%,–,96.7%,53%,40.8%,70.9%,39.9%,53.1%,98.7%,35.5%,14.4%,51%,61.5%
O=C(O)c1cc2c(s1)C(=O)c1sccc1C2=O,-59.3% (active),65.8%,-91.6% (active),-2.34% (active),30.4%,56.5%,-100% (active),51%,-72.5% (active),–,-46.9% (active),-43.1% (active),115%,–,107%,103%,42.5%,72.3%,101%,15.5%
Cn1ccc(=Nc2ccc(NC(=O)c3ccc(N=c4ccn(C)c5ccc([N+](=O)[O-])cc45)cc3)cc2)cc1,98.2%,73%,-9.29% (active),-5.19% (active),-17.5% (active),44%,89.8%,70.1%,56.2%,–,45.3%,82.6%,122%,99.2%,–,97.6%,89.2%,126%,77.5%,91.1%
CC(=O)C1Cc2ccccc2C1=O (stereo not drawn),108%,104%,70.8%,98%,103%,94.7%,103%,–,94.4%,115%,98%,79.5%,142%,–,82.6%,110%,125%,115%,80.6%,124%
CN(C)CCN(C)CC(C)(C)C(=O)/C=C/c1ccc(Cl)c(Cl)c1,-86.4% [100 µM] (active),-77.5% [100 µM] (active),-99.3% [100 µM] (active),-98.6% [100 µM] (active),-95.1% [100 µM] (active),-87.2% [100 µM] (active),-99.3% [100 µM] (active),-95.6% [100 µM] (active),–,-98.6% [100 µM] (active),-96.2% [100 µM] (active),-100% [100 µM] (active),-97.7% [100 µM] (active),-100% [100 µM] (active),-100% [100 µM] (active),-96% [100 µM] (active),-0.943% [100 µM] (active),-23.3% [100 µM] (active),-82.4% [100 µM] (active),-93.3% [100 µM] (active)
COc1c(C)c2c(c(O)c1C/C=C(\C)CCC(=O)O)C(=O)OC2,20.7%,13.3%,48.1%,42.3%,18.3%,40.3%,23.6%,41.7%,12.1%,–,–,27.9%,42%,–,6.69% (active),61.7%,26.1%,25.9%,48.2%,43.8%
